# Bioassay records (PubChem)
# A selection: hits, their analogues and other compounds. The true share with any hit is near 3.5%.
# FBA Mtb inh: inhibitors of M. tuberculosis fructose-bisphosphate aldolase; 360,000 compounds, 2.3% hits; inhibition, % at 1 µM; AID 588726; P9WQA3; purified M. tuberculosis FBA, fluorescence read-out; in the data active means inhibition above about 27%
# GDH-TPI inh: GDH-TPI coupled enzyme inhibition counter-screen; 360,000 compounds, 1.2% hits; AID 588335; GDH-TPI coupled enzyme counterscreen, NADH absorbance; inhibition, % at 4.8 µM; in the data active means inhibition above about 30%
# Mtb hypoxia inh: reduces hypoxia-regulated biosensor signal in M. tuberculosis; M. tuberculosis hypoxia-regulated fluorescent reporter, fluorescence; fluorescence inhibition, % (test concentration not listed); 300,000 compounds, 0.1% hits; AID 1159583; in the data active means fluorescence inhibition mostly above about 23%, no sharp cut-off; inactive means mostly below about 17%
# UGM FP inh: Mtb UDP-galactopyranose mutase inhibition. P9WIQ1. 320,000 compounds, 0.06% hits. purified UGM, fluorescence polarization probe displacement. inhibition, % at 10 µM; in the data active means inhibition above about 10%, passing the limit was not always enough
# FadD28 binding: blocks FadD28 binding to the bisubstrate probe; fluorescence polarization; AID 588549; 360,000 compounds, 0.22% hits; inhibition, % at 12.5 µM; in the data active means inhibition above about 8.5%, passing the limit was not always enough
# Rv3671c inh: inhibitors of M. tuberculosis serine protease Rv3671c; inhibition, % at 5.96 µM; P9WHR9; 320,000 compounds, 0.048% hits; in the data active means inhibition above about 38%;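 further: extracellular domain of Rv3671c used as enzyme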
# Target sequence (P9WHR9 whole entry, looked up, the tested form may be a part): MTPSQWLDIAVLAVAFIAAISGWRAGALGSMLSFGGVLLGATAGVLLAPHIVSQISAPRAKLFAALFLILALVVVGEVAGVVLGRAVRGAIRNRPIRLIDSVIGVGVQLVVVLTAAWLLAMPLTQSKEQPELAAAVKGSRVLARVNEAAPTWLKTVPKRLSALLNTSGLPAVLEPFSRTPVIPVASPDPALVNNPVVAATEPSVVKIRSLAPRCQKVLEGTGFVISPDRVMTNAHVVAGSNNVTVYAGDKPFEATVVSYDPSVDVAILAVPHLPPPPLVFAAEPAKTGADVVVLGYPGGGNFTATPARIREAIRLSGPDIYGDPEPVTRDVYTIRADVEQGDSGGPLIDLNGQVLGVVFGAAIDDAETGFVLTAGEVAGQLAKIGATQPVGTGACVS
# Hits are given with their value; i = inactive; ? = inconclusive; nt = no result shown; + = active, no number.
SMILES,FBA Mtb inh,GDH-TPI inh,Mtb hypoxia inh,UGM FP inh,FadD28 binding,Rv3671c inh
Cc1nc2ccccn2c1C(=O)N/N=C/c1ccc(CNC(=O)C(=O)Nc2ccccc2)o1,i,38,nt,i,i,i
COc1ccc(Cc2c(-c3ccc(OC)c(OC)c3)nc3c(C)cc(Br)cn23)c(C)c1,i,nt,nt,nt,i,nt
CCCCc1ccc(C(C)=NNC(=O)C2CCCC2)cc1,nt,nt,i,nt,nt,nt
CCCCn1c(NS(=O)(=O)c2ccccc2)c(S(=O)(=O)c2ccc(C)cc2)c2nc3ccccc3nc21,i,i,i,i,?,i
N#Cc1ccc(/C=C/C(=O)c2ccccc2)cc1,i,i,36,i,i,i
Cn1c(=N)c(S(=O)(=O)c2ccc(F)cc2)cc2c(=O)n3ccccc3nc21,i,i,i,i,i,i
O=C(Nc1ccc2c(c1)C(=O)OC2)c1ccc(Cl)cc1Cl,i,i,i,i,i,i
C[C@@H](C(=O)NCCc1ccccc1)N1C(=O)N2CCc3c([nH]c4ccccc34)[C@@]2(C)C1=O,i,i,nt,i,i,i
CC(=NCc1cccc(Cl)c1)c1nc(-c2ccco2)oc1O,i,34,i,i,i,i
CCCn1c(=N)c(S(=O)(=O)c2ccc(F)cc2)cc2c(=O)n3ccccc3nc21,i,i,i,i,i,i
COc1cc(NC(=O)c2ccc3c(c2)OCO3)ccc1NC(=O)c1ccco1,i,42,nt,i,i,i
Cc1cc(N/N=C/c2ccccc2O)nc(N2CCOCC2)n1,i,64,nt,i,i,i
O=C(N/N=C/c1ccc(N2CCOCC2)s1)c1ccc(O)cc1,i,34,nt,nt,i,nt
O=C1N=C(N2C=CC(=C3C=CNC=C3)C=C2)/C(=C/N=NC(=O)c2ccccc2O)S1,i,53,nt,i,i,i
Cc1c(C(=O)Nc2nc3ccccc3[nH]2)oc2ccccc12,i,33,i,i,i,i
CC(=O)OC1CC[C@@]2(C)C(=CCC3C4CCC(C5(C)OCCO5)[C@@]4(C)CCC32)C1 (some centres not stated),nt,nt,i,nt,nt,nt
Cc1cccc(OCC(=O)N/N=C/C=C/c2ccco2)c1,i,i,nt,i,i,i
O=C(O)CC(NNC(=O)c1ccccc1)C(=O)Nc1ccc([N+](=O)[O-])cc1 (configuration not stated),i,31.4,i,i,i,i
Nc1c(C(=O)NCc2ccco2)c2nc3ccccc3nc2n1Cc1ccccc1,112.4,i,i,i,i,i
CCOc1ccccc1/C=C\c1nc(O)c([N+](=O)[O-])c(=O)[nH]1,i,37,i,i,i,i
CC(=Cc1ccccc1)CC1=C(C)C2(CC2)[C@@]2(C)OC(=O)OC2C1=CCO (some centres not stated),nt,nt,i,nt,nt,nt
Cc1ccc2c(c1)C1C(CO2)C(c2ccccc2)[C@]2(C)C(=O)N(Cc3ccc(Cl)cc3)CC(=O)N12 (some centres not stated),nt,nt,i,nt,nt,nt
c1ccc(C2=NN(c3ccccc3)C(c3ccco3)C2)cc1 (configuration not stated),126,i,i,i,i,i
CCOCCCNC(=O)/C(C#N)=C/c1cc(Br)c(O)c(Br)c1,i,44,i,nt,i,nt
CCC(C)n1c(=N)c(C#N)cc2c(=O)n3ccccc3nc21 (configuration not stated),i,i,i,i,i,i
SMILES,FBA Mtb inh,GDH-TPI inh,Mtb hypoxia inh,UGM FP inh,FadD28 binding,Rv3671c inh
COc1cc([N+](=O)[O-])cc(/C=C2/SC(=S)N(Cc3ccccc3)C2=O)c1O,i,i,i,i,47.3,i
COc1ccc(-c2cn3nc(SCC(=O)NCC4CCCO4)ccc3n2)cc1 (configuration not stated),128.2,i,i,i,i,i
CC(/C=C/c1ccco1)=N\NC(=O)c1cccc(Cl)c1,i,32,nt,i,i,i
CCCCn1nnnc1NCc1ccc(N2CCCC2)cc1,i,i,nt,i,i,i
CC1CC[C@]2(C(=O)O)CC[C@]3(C)C(=CCC4[C@@]5(C)CCC(O)[C@@](C)(C(=O)O)C5CC[C@]43C)C2[C@]1(C)O (some centres not stated),nt,nt,i,nt,nt,nt
Cc1coc2c1c(C)cc1oc(=O)c(Cc3ccccc3)c(C)c12,i,i,i,i,i,i
CCOC(=O)/C(C#N)=C/Nc1ccccc1OC,i,44,i,i,i,i
Cc1ccccc1NC(C)C(=O)NN=Cc1c[nH]c2ccccc12 (configuration not stated),nt,nt,i,nt,nt,nt
COc1cc(/C=N/Nc2cc(C)nc(NS(=O)(=O)c3ccc(C)cc3)n2)ccc1O,i,53.7,nt,nt,i,nt
CCOC(=O)COc1ccc2c(=O)cc(-c3ccccc3)oc2c1,i,i,i,i,i,i
Cc1coc2cc3oc(=O)c(CCC(=O)NCC(=O)O)c(C)c3cc12,28,i,i,i,nt,nt
CCON=C(C)c1c(O)c(CC)c(-c2ccccc2)n(-c2ccccc2)c1=O,nt,nt,i,nt,nt,nt
Cc1ccc(NC(=O)CC2S/C(=N/N=C/c3c[nH]c4ccccc34)NC2=O)cc1 (configuration not stated),i,39,nt,i,i,i
COc1ccc(OC)c(/C=N/NC(=O)CNC(=O)c2cccc3ccccc23)c1,145,i,nt,i,i,i
Cc1cc2oc(=O)cc(CN3CCOCC3)c2c(C)c1Cl,137,i,i,i,i,nt
COc1ccc2[nH]c3c(c2c1)CC(C)NC3=O (configuration not stated),121,i,i,i,i,nt
O=C(N/N=C/c1cn(-c2ccccc2)nc1-c1cc2ccccc2o1)c1ccccc1Br,i,31,nt,i,i,i
CCOC(=O)C1CCN(C(=O)c2sccc2Cl)CC1,+,i,i,i,i,i
CCCCCCCCCCCCCCCC[n+]1ccccc1,i,i,i,nt,32,nt
C[C@@]12C(=O)N(c3cccc(F)c3)C(=O)N1C(c1ccc(Cl)cc1)C1C(=O)N(C3CCCCC3)C(=O)C12 (some centres not stated),nt,nt,i,nt,nt,nt
FC(F)(F)c1cccc(C=NNC(=S)NC2CCCCC2)c1,nt,nt,i,nt,nt,nt
COc1ccccc1N1CCN(N=Cc2sccc2C)CC1,nt,nt,i,nt,nt,nt
COc1ccc(-c2nnc(Nc3nc4c(OC)cccc4s3)o2)cc1,i,63.0,i,i,i,i
COc1ccc(/C=N/NC(=O)c2ccc(NS(=O)(=O)c3cccs3)cc2)cc1,i,51,nt,i,i,i
CC(=O)Nc1ccc2nc(NC(=O)c3cccs3)sc2c1,i,53,i,i,i,i
SMILES,FBA Mtb inh,GDH-TPI inh,Mtb hypoxia inh,UGM FP inh,FadD28 binding,Rv3671c inh
CCOc1ccc(N(Cc2cc3ccc(C)cc3[nH]c2=O)C(=O)COC)cc1,i,i,nt,i,i,i
Cc1nn(-c2ccccc2)c2sc(-c3nnc(SCC(=O)O)o3)cc12,101,i,i,i,i,i
COc1ccc(C=NS(=O)(=O)CCc2ccccc2)c(OC)c1,nt,nt,i,nt,nt,nt
CCn1c(C)csc1=NC(=O)c1ccccc1O,i,37,nt,i,i,i
CCN1CCN(c2nc(N)c([N+](=O)[O-])c(Nc3cccc(C)c3)n2)CC1,i,35,i,i,i,i
O=C1c2ccccc2NC(c2c(Cl)cccc2Cl)N1Cc1ccccc1 (configuration not stated),i,i,nt,i,i,i
CCOC(=O)C1C2COc3ccc(C)cc3C2N2C(=O)c3cc(Br)ccc3NC(=O)[C@@]12C (some centres not stated),nt,nt,i,nt,nt,nt
COc1cc(C2CC=C(C(=O)O)C(c3ccc(F)cc3)N2S(=O)(=O)c2ccc(C)cc2)cc(OC)c1OC (configuration not stated),nt,nt,i,nt,nt,nt
